Screens deposited in PubChem by National Center for Advancing Translational Sciences (NCATS).
TDP1 cell noCPT = qHTS for Inhibitors of human tyrosyl-DNA phosphodiesterase 1 (TDP1): qHTS in cells in absence of CPT; DT40 Tdp1-/- hTDP1 cells, no CPT, ATP luminescence, 48 h; AID 686978, 2013; actives 15% (n = 420,000); Potency, µM (top dose mostly 46.2 µM), most hits filed as inhibitors; further: nearly all actives have a fitted effect of over 55% in size
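Growth kinetics read by CellTiter-Glo luminescence after ≥48 hr at 37 °C. Cells: DT40 Tdp1-/- stably carrying human TDP1, 400 per well, compound exposure in the absence of CPT (DMSO vehicle).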
SW480 rereplic = A quantitative high throughput screen for small molecules that induce DNA re-replication in SW480 colon adenocarcinoma cells; SW480 DNA re-replication, Hoechst DNA content imaging, 48 h; Potency, µM (series often up to 46.1 µM), most hits filed as activators; actives 1.8% (n = 340,000); AID 624297, 2012; further: nearly all actives have a fitted effect of over 55% in size
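250 cells/well; 23 nL cpd via pin tool; 48 hr, 37 C, 5% CO2; Hoechst 40 min; imager read of total nuclear intensity, ex 405/em 500-530 nm.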
IL-1B inflam inh = qHTS for Inhibitors of Inflammasome Signaling: IL-1-beta AlphaLISA Primary Screen; THP-1 LPS/ATP IL-1B secretion, AlphaLISA, 16 h; active compounds read low; activity change, % at 57.5 µM; actives 4.7% (n = 360,000); AID 743279, 2014; in the data active means activity change below about -50%; inconclusive means mostly about -30% to -49%
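THP-1 cells pretreated 1 hr with compounds (up to 57.5 uM final), then stimulated with LPS (250 ng/mL final) plus ATP (1.25 mM final); secreted IL-1B measured by AlphaLISA after 16 hr, decreased signal indicating inhibition.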
Chronic BCR inh = qHTS Assay to Find Inhibitors of Chronic Active B-Cell Receptor Signaling | ABC-DLBCL IkBa-CBG/CBR reporter, luminescence ratio, 4 h | Potency, µM (doses to about 46.1 µM), usual class: inhibitors | actives 0.05% (n = 340,000); active means well fitted inhibition curve with a large enough effect in the signal ratio, with a control signal flat, not every such curve was filed as active; inconclusive means small, poorly fitted or top-dose-only effect, or effect the other way, or a change in a side signal; the % refers to the signal ratio
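TMD8 human ABC-DLBCL cells with doxycycline-inducible IκBα–green luciferase fusion and unfused red luciferase, in 0.5% FBS medium; compounds up to 46 uM, 4 h at 37C. Green/red luminescence ratio, filter-overlap corrected, fitted to concentration-response curves.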
MCF10A rerep = A quantitative high throughput screen for small molecules that induce DNA re-replication in MCF 10a normal breast cells. Potency, µM (titrated, usually from 46.1 µM), actives largely listed as activators. MCF 10A DNA re-replication, Hoechst nuclear intensity, 48 h. actives 2.9% (n = 350,000); further: nearly all actives have a fitted effect of over 50% in size
TDP1 cell CPT = qHTS for Inhibitors of human tyrosyl-DNA phosphodiesterase 1 (TDP1): qHTS in cells in presence of CPT. actives 12% (n = 420,000). chicken DT40 Tdp1-/-;hTDP1 cells + 20 nM CPT, ATP luminescence, 48 h. AID 686979, 2013. Potency, µM (doses to about 46.2 µM), most hits filed as inhibitors; further: nearly all actives have a fitted effect of over 55% in size
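Chicken DT40 Tdp1-/- cells complemented with human TDP1, 400 cells/well, exposed to compounds plus 20 nM camptothecin for at least 48 h at 37 C; viability read as ATP content by CellTiter-Glo luminescence.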
Hits are given with their value; - = inactive; ? = inconclusive; . = not tested or not shown; ! = not active in a repeat; [ ] = remark or other dose. Shown are actives, neighbours in structure and some others; about 19% of the full set was active somewhere. Unless noted, the call rests on the fitted dose curve; in most records, active means well fitted curve in the direction sought with a large enough effect; inconclusive means small, poorly fitted or top-dose-only effect, or another doubt; inactive means no such curve, though single readings can be large; an effect the other way counts as inactive or inconclusive.

SMILES	TDP1 cell noCPT	SW480 rereplic	IL-1B inflam inh	Chronic BCR inh	MCF10A rerep	TDP1 cell CPT
CCOc1cc(N2CCOCC2)c(OCC)cc1NC(=O)C(NC(=O)c1c(F)cccc1F)C(C)C (centres undefined)	9.2µM	-	-	.	-	?
Cc1nn(-c2ccccc2)c2c1C(O)CC(C)(C)C2 (centres undefined)	-	-	-	-	-	-
Cc1cccc(NC(=O)c2ccc(-c3nc(CSc4ccccc4)c(C)o3)cc2)c1C	?	.	.	.	.	5.2µM
Cc1ccc2cc(CN(Cc3ccco3)Cc3nnnn3Cc3ccco3)c(=O)[nH]c2c1	11µM	.	.	.	.	?
O=C(c1ccc([N+](=O)[O-])cc1)N1CCN(C2=NS(=O)(=O)c3ccccc32)CC1	-	-	-	-	-	-
C[C@]12c3[nH]c4ccc(Cl)cc4c3CCN1C(=O)[C@@H](CC(=O)NCCc1ccccn1)C[C@@H]2C(=O)N1CCCCC1	26µM	-	-	?	?	?
OCCC1CN(CC2CCCCC2)CCN1CC1CCCCC1 (centres undefined)	?	-	-	-	-	-
CCCc1cc(-c2[nH]ncc2-c2ccc(C(=O)OCC)o2)c(O)cc1O	?	-	-84	?	-	?
Cc1ccc2nc(N3CCC(C(=O)O)CC3)nc(-c3ccccc3)c2c1	-	-	-	-	21µM	-
CC(C)C(c1nnnn1Cc1ccc(F)cc1)N1CCN(C2CCCCC2)CC1 (centres undefined)	?	-	-	?	-	?
COc1ccc(CNCc2cccc(C)c2)cc1	?	-	-	-	?	-
CC(C)(O)c1[nH]c2ccc(C(F)(F)F)cc2c1C(C)(C)O	?	?	-	?	?	-
COc1ccc(OC)c(-c2cc(Cl)c3c(c2)CC(CNC(=O)c2cccnc2SC)O3)c1 (centres undefined)	?	.	.	.	.	-[9.04 µM]
CC(C)(C)SCCNC(=O)/C=C/c1ccc(F)cc1	?	-	-	?	-	?
COc1cc(OC)c(C2SCCN2S(=O)(=O)c2ccc(F)cc2)cc1OC (centres undefined)	15µM	-	-	-	?	13µM
Cc1ccc(C)c(S(=O)(=O)N2CCCOC2CNC(=O)C(=O)NCc2ccccn2)c1 (centres undefined)	-	-	-	-	-	-
CCOC(=O)c1cc2sccc2n1CC(=O)c1ccc2c(c1)OCCO2	13µM	-	-	-	-	15µM
COc1ccc(Nc2nc3cc(C)ccc3cc2C#N)cc1	-	-	-	?	-	?
O=C(/C=C/c1ccc([N+](=O)[O-])s1)N1CCCCC1	12µM	5.8µM	-90	-	?	?
COc1ccccc1-c1cc2nc(C)c(CCC(=O)NC(C)CCc3ccco3)c(C)n2n1 (centres undefined)	21µM	-	-	?	-	23µM
CC(=O)N1CCc2c(sc3nc(SCC(C)C)n(-c4ccc(C)c(Cl)c4)c(=O)c23)C1	?	.	.	.	.	23.1µM
CC(CCc1ccc(O)cc1)N1CCOc2c(O)cc(-c3nc4ccccc4s3)cc2C1 (centres undefined)	16.4µM	.	.	.	.	18.4µM
C=C(C)c1cccc(C(C)(C)NC(=O)N2CCN(CC)CC2)c1	-	-	-	-	-	-
Cc1ccc(NC(=O)c2ccc(-c3cccc(Cl)c3C)o2)cc1	?	.	.	.	.	-
CC(C)On1c(SCC(=O)N(C)C)nc2ccccc2c1=O	-	-	-	-	-	-
SMILES	TDP1 cell noCPT	SW480 rereplic	IL-1B inflam inh	Chronic BCR inh	MCF10A rerep	TDP1 cell CPT
CC[n+]1c(-c2ccccc2)csc1Nc1c(C)n(C)n(-c2ccccc2)c1=O	-	?	-	-	-	?
COC(=O)C1(CC2CC(c3ccc(Cl)cc3)=NO2)CCN(C(=O)OC(C)(C)C)CC1 (centres undefined)	21µM	-	-	-	?	26µM
O=C(Nc1ccc(F)cc1F)C1CCCN(c2ncnc3c2nc2n3CCCCC2)C1 (centres undefined)	14.6µM	-	-55.5	-	?	13µM
O=C(c1cccc(Cl)c1)N1CCN(c2ncnc3c2cnn3-c2ccccc2)CC1	-	-	-	-	-	-
CC(=O)N1CCN(S(=O)(=O)c2cccc(C(=O)NNC(=O)COc3ccc(Cl)cc3C)c2)CC1	-	-	-	-	-	-
Cc1cc(=O)oc2cc(O[C@@H]3O[C@H](C(=O)O)[C@@H](O)[C@H](O)[C@H]3O)ccc12	-	.	.	.	.	-
Oc1cc(O)cc(/C=C/c2ccc(O)c(O)c2)c1	0.65µM	-	-	-	-	10µM!
COC(=O)c1cc(S(=O)(=O)N2CCCC2=O)c(Cl)cc1Cl	-	-	?	-	-	-
Cc1cc(NC(=O)CSc2nc3c(sc4ccccc43)c(=O)n2CCCN2CCOCC2)n[nH]1	?	7.3µM	-	-	?	?
COc1ccc(C(=O)NCc2nnc(SCC(=O)Nc3cc(OC)ccc3OC)o2)cc1	-	-	-	-	-	-
O=C(/C=C/c1ccc([N+](=O)[O-])s1)N1CCCC1	10µM	12µM	-	-	-	21µM
Cc1ccc(NC(=O)CSc2n[nH]c(-c3ccccn3)n2)cc1	-	5.2µM	-	-	?	5.8µM
Cc1c(CC(=O)NCC(C)C)c(=O)oc2cc3c(cc12)CCC(C)(C)O3	18µM	-	?	-	-	16µM
Cc1cnc(C(=O)N2CCCC(C(=O)c3ccc(C(C)(C)C)cc3)C2)cn1 (centres undefined)	23µM	-	-	-	-	?
CC(NC(=O)C1CCOCC1)c1nnc2n1CCN(Cc1ccc3ccccc3c1)CC2 (centres undefined)	-	.	.	.	.	-[9.04 µM]
COc1cc(OC)cc(C(=O)NCCS(=O)(=O)N2CCN(Cc3ccccc3)CC2)c1	?	-	-	-	-	?
CCc1ccc(Nc2ncc3c(n2)CC(C)(C)CC3=O)cc1	-	-	-61.1	-	?	-
N#Cc1c(NC(=O)CSc2ncccn2)oc(-c2ccccc2)c1-c1ccccc1	-	-	-	.	-	-
O=C(NCC1CCCO1)C1CCCN1C(=O)Nc1ccc(Cl)c(Cl)c1 (centres undefined)	-	-	-	-	-	-
CN(C(=O)Cn1cnc2onc(-c3ccc(F)cc3)c2c1=O)c1ccccc1Cl	?	.	.	.	.	21µM
COc1ccc(NC(=O)CSc2nnc(-c3cnccn3)n2C)cc1OC	-	-	-	-	-	-
COc1ccc(Br)c(C(=O)Nc2cc3c(cc2N2CCOCC2)n(C)c(=O)n3C)c1	?	.	.	.	.	23µM
